Assay results published in PubChem BioAssay (EPA / NIEHS).
Records with an inconclusive call do not appear. Activity calls are given as the source filed them. Rule for the calls: active = hit-call score of the fitted dose curve at least 0.9, where 1 is the maximum; inconclusive = response in the unintended direction; inactive = score below 0.9.

Assay: STM_H9_OrnCyssISnorm_ratio: Stemina devTOX quickPredict H9 human embryonic stem cell (hESC)-based Assay for Ornithine (ORN):Cystine (CYSS) Ratio (AID 2283714)
Method: STM_H9_secretome utilizes undifferentiated H9 cells to measure relative changes in two metabolites, ornithine (ORN) and cystine (CYSS) in the secretome, targeting a critical drop in the ORN/CYSS ratio as a biomarker for developmental toxicity.STM_H9_OrnCyssISnorm_ratio is one of 10 components calculated in the STM_H9_secretome assay. It is the ratio value of OrnISnorm_perc to CyssISnorm_perc.Data from the assay component STM_H9_OrnCyssISnorm_ratio was analyzed at the assay endpoint STM_H9_OrnCyssISnorm_ratio in the positive analysis fitting direction relative to DMSO as the negative control and baseline of activity. Using a type of binding reporter, gain or loss-of-signal activity can be used to understand relative metabolite change.
H9 hESCs maintained in a pluripotent state were exposed to test compound for 72h with chemical replenishment with media replacement every 24h. Cell-conditioned media from the final 24-h treatment period was collected for analysis of the targeted biomarker, and cell viability of the corresponding cell layer was assessed. The chemical library was tested in blinded fashion. Each test plate included 1uM Methotrexate (MTX; Selleck Chemicals, Houston, Texas) as a positive reference, 5 nM MTX as a negative reference, 0.1% DMSO as the neutral (vehicle) control, and sample-level media blanks.H9 cell-conditioned media from the final 24-h treatment period was collected for analysis of the targeted biomarker and cell viability was measured from the corresponding cell layer. Cell viability was measured using the CellTiter-Fluor assay (Promega, Madison, Wisconsin) based on proteolytic cleavage of a substrate to fluorescent signal proportional to the number of living cells. The cell viability Relative Fluorescence Unit (RFU) was background corrected and normalized to mean RFU of the neutral control (0.1% DMSO). The collected H9-cell-conditioned media samples were processed for targeted biomarker analysis as described (Palmer et al., 2013). Briefly, spent media samples were deproteinized (40% acetonitrile) and processed for UPLC-HRMS. Data acquisition was performed using 4 separate UPLC-HRMS systems, consisting of an Agilent 1290 Infinity LC system (Agilent Technologies) interfaced with an Agilent high-resolution mass spectrometer (models G6520A, G6520B, G6530A, and G6224A). A Waters Acquity UPLC BEH Amide column (2.1mm x 50mm, 1.7lm particle size; Waters, Milford, Massachusetts) maintained at 40C was applied for separation of metabolites using a 6.5min solvent gradient with 0.1% formic acid in water and 0.1% formic acid in acetonitrile (1.0ml/min flow rate). Data were acquired using MassHunter Acquisition software (version B 04.00, Agilent Technologies). The extracted ion chromatogram (EIC) areas for ORN, CYSS, and their respective spike-in C13-standards were determined using the Agilent MassHunter Quantitative Analysis software, version B.05.00 or newer (Agilent Technologies), and data were normalized as described in Palmer et al. (2017).
With CCCCOC(=O)c1ccc(O)cc1 the outcome was “inactive”. For O=C(Nc1ccc(Cl)cc1)Nc1ccc(Cl)c(Cl)c1, the outcome was “inactive”. With CN(C)c1ccc(C(=C2C=CC(=[N+](C)C)C=C2)c2ccc(N(C)C)cc2)cc1 the AC50 was 0.723 µM (active). With CN1C(=O)N(c2ccccc2Br)Cc2cnc(Nc3ccc4c(c3)OCC(CO)O4)nc21 (stereo not given) the AC50 was 1.18 µM (active). In the case of CC(C)(C)c1cc(/C=C2\SC(N)=NC2=O)cc(C(C)(C)C)c1O, the AC50 is reported as 3.33 µM (active). In the case of Cc1c2ccccc2c(C)c2c1ccc1ccccc12, the AC50 is reported as 5 µM (active). In the case of COc1cccc([C@H](O)C2CCN(CCc3ccc(F)cc3)CC2)c1OC, the AC50 is reported as 10 µM (active). In the case of CC/C(=C(/CC)c1ccc(O)cc1)c1ccc(O)cc1, the outcome is reported as “inactive”. For CN(C[C@@H](CC[N+]12CCC(C3CCCCC3)(CC1)CC2)c1ccc(Cl)c(Cl)c1)C(=O)c1cc(C(F)(F)F)cc(C(F)(F)F)c1, the AC50 was 14.4 µM (active). In the case of O=C=NCCCCCCN=C=O, the outcome is reported as “inactive”. For COc1cc(C(=O)NC2CCN(C)CC2)ccc1Nc1ncc2c(n1)N(C1CCCC1)CC(F)(F)C(=O)N2C, the AC50 was 0.0311 µM (active). With COc1ccc2cc(S(=O)(=O)N[C@H](CC(=O)N[C@H](Cc3ccc(CN4[C@H](C)CCC[C@@H]4C)cc3)C(=O)N(C)C(C)C)c3ccc4c(c3)OCO4)ccc2c1 the AC50 was 23 µM (active). In the case of NC(=O)c1nc(-c2cccc(-c3cc(F)ccc3OCC(F)(F)C(F)(F)F)c2)n[nH]1, the AC50 is reported as 3.99 µM (active). With CC(=O)N1CCN(c2ccc(OC[C@H]3CO[C@](Cn4ccnc4)(c4ccc(Cl)cc4Cl)O3)cc2)CC1 the AC50 was 2.35 µM (active). With O=c1c(-c2ccc(O)cc2)coc2cc(O)cc(O)c12 the AC50 was 73.7 µM (active). With CN1C(=O)CC[C@H]1c1cccnc1 the outcome was “inactive”. In the case of Cc1cn([C@H]2C[C@H](N=[N+]=[N-])[C@@H](CO)O2)c(=O)[nH]c1=O, the AC50 is reported as 4.02 µM (active). In the case of CCCCCCCCOC(=O)c1cc(O)c(O)c(O)c1, the AC50 is reported as 2.54 µM (active). In the case of OCCO, the outcome is reported as “inactive”. With CCCCCCCCCCCC[N+](C)(C)C the AC50 was 4.73 µM (active). For Clc1cc(Cl)c2c(c1)N=C1CCCCCN1C2, the outcome was “inactive”. For CO[C@H]1/C=C/O[C@@]2(C)Oc3c(C)c(O)c4c(O)c(c(/C=N/N5CCN(C)CC5)c(O)c4c3C2=O)NC(=O)/C(C)=C\C=C\[C@H](C)[C@H](O)[C@@H](C)[C@@H](O)[C@@H](C)[C@H](OC(C)=O)[C@@H]1C, the AC50 was 4.04 µM (active). For CN(C)C(=O)C1(N2CCCCC2)CCN(CC[C@@]2(c3ccc(Cl)c(Cl)c3)CN(C(=O)c3ccccc3)CCO2)CC1, the AC50 was 8.17 µM (active). For CC(C)(c1cc(Br)c(O)c(Br)c1)c1cc(Br)c(O)c(Br)c1, the outcome was “inactive”. With CCCCCCCCN(C)CCCCCCCC the outcome was “inactive”.
